Records with an inconclusive call do not appear. The source made the active and inactive calls. The call rests on the fitted dose curve; in most records, active means well fitted inhibition curve with a large enough effect; inconclusive means small, poorly fitted or top-dose-only effect; inactive means flat fitted curve, though single readings scatter.
Tests used:
Assay in all cases: qHTS profiling for inhibitors of Plasmodium falciparum proliferation (AID 504749); further: nearly all actives have a fitted effect of over 60% in size
Details in all cases: P. falciparum in erythrocytes, SYBR Green DNA, 72 h; series mostly up to 28.7 µM
CP191 = system: CP191
Outline: (§1)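 Readout was DNA-dye fluorescence from lysed cultures, ex 485/em 535 nm. Parasitized red cells had grown 72 h with compound; data scaled between 0.29 uM artemisinin and DMSO wells and corrected using vehicle-only plates.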

CP192 = system: CP192
Outline: as §1

CP194 = system: CP194
Outline: as §1

CP201 = system: CP201
Outline: as §1

CP203 = system: CP203
Outline: as §1

CP211 = system: CP211
Outline: as §1

CP217 = system: CP217
Outline: as §1

CP237 = system: CP237
Outline: as §1

CP238 = system: CP238
Outline: as §1

CP247 = system: CP247
Outline: as §1

CP250 = system: CP250
Outline: as §1

CP252 = system: CP252
Outline: as §1

CP256 = system: CP256
Outline: as §1

CP260 = system: CP260
Outline: as §1

CP262 = system: CP262
Outline: as §1

CP265 = system: CP265
Outline: as §1

CP266 = system: CP266
Outline: as §1

CP268 = system: CP268
Outline: as §1

CP269 = system: CP269
Outline: as §1

CP215 = system: CP215
Outline: as §1

Measured: Potency
Potency means the concentration at half of the fitted maximal effect.

COc1cc2c(c(OC)c1OC)-c1ccc(OC)c(=O)cc1[C@@H](NC(C)=O)CC2
not listed: CP215
inactive: all other assays above

CN1CCC(=C2c3ccccc3C=Cc3ccccc32)CC1
not listed: CP203 | CP268 | CP269
inactive: all other assays above

CCOC(=O)c1ncn2c1CN(C)C(=O)c1cc(F)ccc1-2
not listed: CP266
inactive: all other assays above

O=c1c(-c2ccc(O)cc2)coc2cc(O)cc(O)c12
inactive: all assays above

COc1ccccc1N1CCN(CC(O)COc2cccc3ccccc23)CC1 (stereo not given)
inactive: all assays above

CC(CCc1ccc(O)cc1)NCCc1ccc(O)c(O)c1 (stereo not given)
not listed: CP203
inactive: all other assays above

Cn1c(=O)c2[nH]cnc2n(C)c1=O
not listed: CP203
inactive: all other assays above

CC[N+](CC)(CC)CCOc1cccc(OCC[N+](CC)(CC)CC)c1OCC[N+](CC)(CC)CC
not listed: CP203
inactive: all other assays above

CN(C)c1nc(N(C)C)nc(N(C)C)n1
not listed: CP203
inactive: all other assays above

N[C@@H](Cc1c[nH]c2ccc(O)cc12)C(=O)O
inactive: all assays above

Cn1c(=O)c2c(ncn2C)n(C)c1=O
not listed: CP203
inactive: all other assays above

COc1nc(C)nc(Cl)c1NC1=NCCN1
not listed: CP203 | CP266
inactive: all other assays above

NS(=O)(=O)c1cc2c(cc1Cl)NCNS2(=O)=O
not listed: CP203
inactive: all other assays above

Nc1c2c(nc3ccccc13)CCCC2
inactive: CP201 | CP217 | CP238 | CP250 | CP252 | CP266

COC(=O)Nc1nc2ccc(C(=O)c3cccs3)cc2[nH]1
not listed: CP203 | CP260
inactive: all other assays above

Clc1ccc(C(c2ccccc2Cl)C(Cl)Cl)cc1 (stereo not given)
not listed: CP191 | CP194 | CP201 | CP203 | CP211 | CP260 | CP268 | CP215
inactive: all other assays above

CC(=O)OCC(CCn1cnc2cnc(N)nc21)COC(C)=O
not listed: CP203 | CP266
inactive: all other assays above

CC[C@@]1(O)C(=O)OCc2c1cc1n(c2=O)Cc2cc3c(CN(C)C)c(O)ccc3nc2-1
inactive: CP266
active: CP191 8.91 µM | CP194 4.78 µM | CP203 6.75 µM | CP211 6.01 µM | CP215 6.01 µM | CP237 8.91 µM | CP250 4.47 µM | CP260 6.31 µM | CP265 6.31 µM

CC(C)C(=O)Nc1ccc([N+](=O)[O-])c(C(F)(F)F)c1
not listed: CP203 | CP247
inactive: all other assays above

COc1ccccc1OCCNCC(O)COc1cccc2[nH]c3ccccc3c12 (stereo not given)
inactive: CP192 | CP201 | CP211 | CP266
active: CP237 12.6 µM | CP256 11.2 µM | CP265 8.91 µM

CN(Cc1cnc2nc(N)nc(N)c2n1)c1ccc(C(=O)N[C@@H](CCC(=O)O)C(=O)O)cc1
active: CP237 0.1 µM | CP250 0.178 µM | CP260 0.158 µM
not listed: CP191 | CP203 | CP217 | CP238 | CP247 | CP256 | CP265
inactive: all other assays above

CCCCc1oc2ccccc2c1C(=O)c1cc(I)c(OCCN(CC)CC)c(I)c1
inactive: CP266
active: CP191 8.91 µM | CP215 15.1 µM | CP217 5.62 µM | CP237 7.08 µM | CP238 7.94 µM | CP247 8.91 µM | CP250 7.94 µM | CP252 11.2 µM | CP256 12.6 µM | CP260 3.98 µM | CP265 7.08 µM

O=C1c2c(O)ccc(O)c2C(=O)c2c(NCCNCCO)ccc(NCCNCCO)c21
active: CP191 3.55 µM | CP194 6.42 µM | CP201 6.42 µM | CP211 6.42 µM | CP215 6.42 µM | CP217 3.55 µM | CP237 1.26 µM | CP238 3.16 µM | CP247 3.16 µM | CP250 3.16 µM | CP252 3.16 µM | CP260 1 µM | CP266 5.1 µM | CP268 7.21 µM | CP269 7.21 µM

CN(C)CCC=C1c2ccccc2C=Cc2ccccc21
inactive: CP192 | CP211 | CP217 | CP237 | CP247 | CP250 | CP252 | CP260 | CP262 | CP265 | CP266

Clc1ccccc1C(c1ccccc1)(c1ccccc1)n1ccnc1
active: CP191 0.794 µM | CP192 1.81 µM | CP194 1.44 µM | CP201 4.55 µM | CP211 2.28 µM | CP215 1.14 µM | CP217 0.631 µM | CP237 0.398 µM | CP238 0.794 µM | CP247 0.891 µM | CP250 1.58 µM | CP252 0.891 µM | CP256 2 µM | CP260 1.41 µM | CP262 1.02 µM | CP265 0.708 µM | CP268 2.28 µM | CP269 0.907 µM

O=c1c(O)c(-c2ccc(O)c(O)c2)oc2cc(O)cc(O)c12
inactive: CP266
active: CP215 13.5 µM | CP247 7.08 µM

CCOC(=O)Nc1ccc(NCc2ccc(F)cc2)nc1N
active: CP191 11.2 µM | CP217 10 µM | CP237 10 µM | CP247 12.6 µM | CP252 8.91 µM | CP256 10 µM | CP260 11.2 µM | CP262 12 µM | CP265 11.2 µM

CN(C)CCOC(c1ccccc1)c1ccccc1
active: CP260 5.62 µM
inactive: CP191 | CP192 | CP201 | CP215 | CP217 | CP247 | CP250 | CP262 | CP266 | CP269

COc1ccc(CCN(C)CCCC(C#N)(c2ccc(OC)c(OC)c2)C(C)C)cc1OC (stereo not given)
not listed: CP194 | CP203 | CP211 | CP237 | CP260 | CP266 | CP269 | CP215
inactive: all other assays above

CC12CC3CC(C)(C1)CC(N)(C3)C2
not listed: CP203 | CP237 | CP260
inactive: all other assays above

OCCN1CCN(CCCN2c3ccccc3Sc3ccc(C(F)(F)F)cc32)CC1
active: CP191 7.94 µM | CP194 10.7 µM | CP201 8.49 µM | CP211 7.57 µM | CP215 13.5 µM | CP217 10 µM | CP237 12.6 µM | CP238 8.91 µM | CP247 11.2 µM | CP250 12.6 µM | CP252 10 µM | CP256 3.16 µM | CP260 7.94 µM | CP262 5.36 µM | CP265 11.2 µM | CP268 13.5 µM | CP269 6.01 µM

CN1CCC(=C2c3ccccc3CC(=O)c3sccc32)CC1
active: CP265 10 µM
inactive: CP192 | CP250 | CP252 | CP262 | CP266

CC1(CN2CCC(n3c(=O)[nH]c4ccccc43)CC2)OCc2ccccc2-n2cccc21 (stereo not given)
inactive: CP192 | CP262 | CP266

Cc1cc(C(C)(C)C)cc(C)c1CC1=NCCN1
active: CP237 3.98 µM
not listed: CP192 | CP203 | CP268
inactive: all other assays above

Source: PubChem BioAssay (NCATS)
